Only some compounds are listed: those with a hit (about 5.9% of all), similar ones and a draw of the others.
RORgamma inh = qHTS for inhibitors of ROR gamma transcriptional activity | Nuclear receptor ROR-gamma (Mus musculus), P51450 | Potency, µM (series often up to 53.6 µM), hits mostly inhibitors | Drosophila S2 Gal4-RORgamma UAS-luciferase reporter, 20 h | 5.4% of 310,000 active; note: nearly all actives have a fitted effect of over 60% in size
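Luminescence from a UAS-regulated Photinus luciferase reporter in stably transfected Drosophila Schneider cells is measured; decreased signal marks ROR gamma inhibition. Fusion expression is induced by 700 uM copper sulfate for 20 hr.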
VP16 counter = VP16 counterscreen qHTS for inhibitors of ROR gamma transcriptional activity | 3.5% of 310,000 active | AID 2546, 2010 | Drosophila S2 Gal4-VP16 UAS-luciferase, luminescence, 20 h | Potency, µM (top dose mostly 53.6 µM), usual class: inhibitors;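 note: Gal4-VP16 expression switched on by copper sulfate through the metallothionein promoter; nearly all actives have a fitted effect of over 50% in size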
FBPA coupling cs = qHTS Assay for Inhibitors of Fructose-1,6-bisphosphate Aldolase from Giardia Lamblia: Coupling assay counterscreen; coupling enzyme system counterscreen, AmpLite Red fluorescence; activity change, negative = inhibition, % at 58.2 µM, hits read low; 0.67% of 290,000 active; in the data active = activity change below about -30%
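Activity here indicates interference with the coupling reaction, not aldolase inhibition. Compounds at 57.5 uM final met coupling enzymes for 10 min at RT; substrate and AmpLite Red detection followed, with a 525/598 nm fluorescence read after 20 min.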
GALK inhibitor = qHTS Assay for Inhibitors of Human Galactokinase (GALK) | P51570 | Purified GALK, Kinase-Glo residual ATP luminescence | Potency, µM (highest dose often 57.5 µM), actives largely listed as inhibitors | 0.007% of 270,000 active | AID 1868, 2009
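Kinase-Glo Plus luminescence measured ATP left after a 1 h room-temperature reaction. The reaction used 5 nM GALK, 100 uM galactose and 35 uM ATP at pH 8.0 (20 mM HEPES, 5 mM MgCl2, 60 mM NaCl, 1 mM DTT, 0.01% BSA).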
TrxR1 substrate = qHTS Assay for Substrates of Mammalian Selenoprotein Thioredoxin Reductase 1 (TrxR1): qHTS | 0.01% of 390,000 active | Thioredoxin reductase 1, cytoplasmic (Rattus norvegicus), O89049 | Potency, µM (doses to about 114 µM) | purified TrxR1 substrate turnover, NADPH consumption readout | AID 588456, 2011; note: nearly all actives have a fitted effect of over 50% in size
Target sequence (O89049 whole entry, looked up): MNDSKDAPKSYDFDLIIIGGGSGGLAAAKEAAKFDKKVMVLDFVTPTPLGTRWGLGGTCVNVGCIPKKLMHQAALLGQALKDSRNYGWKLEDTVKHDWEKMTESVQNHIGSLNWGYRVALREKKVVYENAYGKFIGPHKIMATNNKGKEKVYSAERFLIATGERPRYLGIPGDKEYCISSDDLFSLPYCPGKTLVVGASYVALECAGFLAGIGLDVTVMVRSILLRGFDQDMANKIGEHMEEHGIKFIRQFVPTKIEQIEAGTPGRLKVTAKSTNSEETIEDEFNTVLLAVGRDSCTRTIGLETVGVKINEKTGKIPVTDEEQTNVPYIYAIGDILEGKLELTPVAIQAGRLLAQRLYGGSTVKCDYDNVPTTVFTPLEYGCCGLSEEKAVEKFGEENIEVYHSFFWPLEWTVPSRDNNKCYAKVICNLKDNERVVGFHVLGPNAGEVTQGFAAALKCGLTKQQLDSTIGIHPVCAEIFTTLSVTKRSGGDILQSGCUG
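Rat TrxR1, dispensed at 90 nM, was prereduced with 400 uM NADPH (final) for 5 min at ~22 deg C, then incubated with compound 15 min before 400 uM selenite. A first-read NADPH fluorescence drop versus no-compound background flagged substrates.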
TrxR1 inh = qHTS Assay for Inhibitors of Mammalian Selenoprotein Thioredoxin Reductase 1 (TrxR1): qHTS. 1% of 390,000 active. AID 588453, 2011. recombinant rTrxR1, NADPH fluorescence consumption, selenite substrate. Thioredoxin reductase 1, cytoplasmic (Rattus norvegicus), O89049. Potency, µM (top dose mostly 114 µM), actives largely listed as inhibitors; note: nearly all actives have a fitted effect of over 65% in size
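Rat TrxR1 (90 nM in the dispensed reagent) was pre-reduced with 400 uM NADPH for 5 min at room temperature, then incubated with compound for 15 min. After 400 uM selenite was added, NADPH fluorescence (Ex 340/Em 450 nm) was followed for 8 min.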
Of the large screens only hits and unclear results are named; the others gave an inactive call; ! = not active in a repeat. Unless noted, calls come from the whole dose curve; as a rule, active = well fitted curve in the direction sought with a large enough effect; inconclusive = small, poorly fitted or top-dose-only effect, or another doubt; inactive = no such curve, though single readings can be large; an effect the other way counts as inactive or inconclusive.

C=CCNC(=S)NC(=O)c1ccc(C)c(Br)c1	RORgamma inh inconclusive, VP16 counter inconclusive, TrxR1 inh inconclusive
CCCOC(=S)NC(=O)c1sc2ccccc2c1Cl	none
CCCCCC(O)(CCN1CCCCC1)c1ccc(OCC)cc1 (configuration not stated)	TrxR1 inh 8.9µM
CCSc1nnc2c(n1)OC1(CCCC1)Nc1ccccc1-2	none
CCC(C)n1c(S(=O)(=O)O)nc2ccccc21 (configuration not stated)	none
COc1ccc(S(=O)(=O)Nc2ccc(Cc3ccncc3)cc2)cc1OC	RORgamma inh inconclusive, VP16 counter 7.9µM
CCOc1ccc2[nH]c3c(NCCC(C)C)ncnc3c2c1	RORgamma inh inconclusive, VP16 counter 4.5µM (no result: GALK inhibitor)
O=C(CNC(=O)C1COc2ccccc2O1)N/N=C\c1ccc(Br)cc1 (configuration not stated)	none
O=C(O)c1cc(N/N=C/c2ccc(N3CCOCC3)cc2)ccc1Cl	RORgamma inh 7.1µM, VP16 counter inconclusive
C/C(O)=C(/C#N)c1nc2ccccc2[nH]1	RORgamma inh 7.9µM, VP16 counter inconclusive
O=C(NC(=S)Nc1ccccc1N1CCCC1)c1ccc(F)cc1	RORgamma inh 1.6µM, TrxR1 inh inconclusive
O=C(NNC(=O)c1cc(-c2ccncc2)nc2ccccc12)c1ccccc1F	none (no result: RORgamma inh, VP16 counter, FBPA coupling cs, GALK inhibitor)
CCOc1ccccc1-c1ccc(C(=O)O)s1	none (no result: GALK inhibitor, TrxR1 substrate, TrxR1 inh)
CCCCn1c(=N)n(CCCOc2ccc(F)cc2)c2ccccc21	none (no result: RORgamma inh, VP16 counter, FBPA coupling cs, GALK inhibitor)
Cc1ccc(C2C(C#N)=C(N)Oc3n[nH]c(-c4cccs4)c32)s1 (configuration not stated)	RORgamma inh 10µM, TrxR1 inh inconclusive
CCN(CC)c1ccc(NC(=O)CCS(=O)(=O)c2cccc3nsnc23)c(C)c1	TrxR1 inh 79µM!
Cc1cc(C)nc(-n2nc(C)cc2NC(=O)CN2CCCC2)n1	RORgamma inh 11µM
O=C(CCCn1c(=S)[nH]c2cc3c(cc2c1=O)OCO3)N1CCN(c2ccccc2F)CC1	RORgamma inh 13µM, VP16 counter 7.9µM
O=C1CC(c2ccccc2)c2cc(O)ccc2O1 (configuration not stated)	RORgamma inh 11µM
CC1CCc2c(nc3sc4c(c3c2N)CCCC4)C1 (configuration not stated)	RORgamma inh 12.6µM, VP16 counter inconclusive
CC(=O)c1c(C)[nH]c(-c2ccccc2)nc1=S	RORgamma inh 3.2µM, VP16 counter inconclusive
CCN1CCN(S(=O)(=O)c2ccc(C)c([N+](=O)[O-])c2)CC1	none
O=C(/C=C/c1ccc([N+](=O)[O-])s1)N1CCCC1	RORgamma inh 6.31µM, VP16 counter 12.6µM, TrxR1 inh inconclusive
N#C/C(=C\c1ccc(N2CCOCC2)c([N+](=O)[O-])c1)c1nc2ccccc2[nH]1	RORgamma inh inconclusive, VP16 counter inconclusive (no result: GALK inhibitor)
CCN1CCN(c2nc(Nc3ccccc3F)nc(N)c2[N+](=O)[O-])CC1	none
O=C(Cc1coc2ccc3ccccc3c12)N1CCCC1	FBPA coupling cs -37.2
CN(C)CCCN(C(=O)c1ccc2c(c1)OCCO2)c1nc2ccc(Cl)cc2s1	VP16 counter inconclusive (no result: FBPA coupling cs, TrxR1 substrate, TrxR1 inh)
CC(=O)c1ccccc1NC(=O)COC(=O)/C=C/c1ccc(C)o1	none
C/C(=N\Nc1ccccn1)c1ccc(Br)s1	none (no result: RORgamma inh, VP16 counter, FBPA coupling cs, GALK inhibitor)
Cc1ccccc1NC(=S)Nc1ccccn1	RORgamma inh 0.5µM, VP16 counter 1.6µM, TrxR1 inh inconclusive
CC1=C(C(=O)OCc2ccccc2)C(c2ccc3ccccc3c2)NC(=O)N1CCCC(=O)O (configuration not stated)	RORgamma inh 11µM (no result: GALK inhibitor)
CS(=O)(=O)c1sc(C#N)c2c1C(=O)CC(c1ccccc1)C2 (configuration not stated)	RORgamma inh 4.5µM, VP16 counter 4.5µM (no result: GALK inhibitor)
O=C(c1cc(-c2ccc(F)cc2)on1)N1CCCCCC1	none
COc1ccccc1C1CC(c2cccc(NS(C)(=O)=O)c2)=NN1S(=O)(=O)c1ccccc1 (configuration not stated)	none (no result: RORgamma inh, VP16 counter)
Cc1ccc2nc(-c3ccc4c(c3)OCCO4)cn2c1	RORgamma inh 0.398µM, VP16 counter 1.12µM
O=[N+]([O-])c1ccccc1/C=C/C=N/Nc1nc(N2CCCCC2)nc(N2CCCCC2)n1	RORgamma inh 11.2µM
Cc1c(Cl)cccc1NC(=S)NCC(C)C	RORgamma inh 6.3µM, VP16 counter inconclusive (no result: GALK inhibitor)
COc1ccc(Cl)cc1NC(=S)N1CCCCCC1	RORgamma inh inconclusive
COc1ccc(CCNC(=O)CCn2c(=O)c3ccccc3n(Cc3ccccc3C)c2=O)cc1OC	none (no result: RORgamma inh, VP16 counter, FBPA coupling cs, GALK inhibitor)
CC1=C(C(=O)OCc2ccccc2)C(c2ccc3c(c2)OCO3)NC(=O)N1CCCC(=O)O (configuration not stated)	none (no result: RORgamma inh, VP16 counter, FBPA coupling cs, GALK inhibitor)
CC(=O)N1CCC2(CC1)C/C(=N\NC(=S)Nc1ccccc1F)c1cc(O)ccc1O2	RORgamma inh 13µM
COCCNC(=O)CCCn1c(=O)c2cc(OC)c(OC)cc2n(CC(=O)NCCC2=CCCCC2)c1=O	none
Cc1cccc(C)c1NC(=O)c1nc(S(=O)(=O)Cc2ccccc2F)ncc1Cl	TrxR1 inh 4.5µM (no result: RORgamma inh, VP16 counter, FBPA coupling cs, GALK inhibitor)
CC(C)CC(NC(N)=O)C(=O)NCCc1ccc(Cl)cc1Cl (configuration not stated)	none
CCCCOc1ccc(/C=C/C2=CC(C)(C)NC(=S)N2)cc1OCC	RORgamma inh 0.794µM, VP16 counter 1.78µM
CNC(=S)NNC(=O)c1cc(-c2cccnc2)nc2ccccc12	RORgamma inh 7.08µM, VP16 counter 15.8µM (no result: FBPA coupling cs)
CCOC(=O)CCc1c(C)c2ccc(OCc3cc([N+](=O)[O-])ccc3OC)c(C)c2oc1=O	none (no result: TrxR1 substrate, TrxR1 inh)
COc1ccc(C(C)=O)cc1COC(=O)CNC(=O)C1CCCCC1	none (no result: RORgamma inh, VP16 counter, FBPA coupling cs, GALK inhibitor)
S=c1[nH]nc(-c2ccco2)n1/N=C/c1ccc(Cl)c(Cl)c1	RORgamma inh 5.6µM, VP16 counter 5.6µM
CCOc1cc(/C=N/Nc2nc(N3CCCC3)nc(N3CCCC3)n2)ccc1O	RORgamma inh 5.6µM, VP16 counter 5µM, TrxR1 inh inconclusive
O=C(CSCc1ccc(Cl)cc1Cl)Nc1c[nH]c(=O)[nH]c1=O	none
COc1ccc(CCC(=O)N(C)CC(=O)Nc2cc(C)ccc2C)cc1	none
COC(=O)CC(NC(=O)CN1CCN(c2ccc(F)cc2)CC1)c1cccc(F)c1 (configuration not stated)	none
COC(=O)C1=C(C)N(c2ccc(Cl)c(Cl)c2)C(=O)C1	RORgamma inh 4.47µM, VP16 counter 12.6µM, TrxR1 inh 50.1µM
COc1ccc(N(C(=O)CCl)C(C(=O)NCCc2ccccc2)c2cccs2)cc1Cl (configuration not stated)	RORgamma inh 11µM, TrxR1 inh 14µM
Cc1cnc(CNc2ncncc2-c2ccc(N(C)C)cc2)cn1	none (no result: GALK inhibitor, TrxR1 substrate, TrxR1 inh)
O=c1[nH]n2c(=O)c3c([nH]c2c1N=Nc1cccc(C(F)(F)F)c1)CCCC3	VP16 counter inconclusive
